# Structures can show the parent of a compound that is named as a salt.
# Tested on: K562
# Assay: cell viability relative to vehicle control; higher = less cytotoxic
# Details: 10 µM; SRSF2 genotype: SRSF2 wt/wt
# Procedure, shortened: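 Screening covered the Selleck bioactive, kinase and epigenetic probe libraries, less identity-inconsistent compounds, on CRISPR-edited mutant clones and isogenic wild-type clones of four leukaemia lines. Cells, at 2000 per well in 50 µL medium, received a single 10 µM acoustically dispensed dose. After 48 h the supernatant was removed and CellTiter-Glo luminescence was read. Viability was analysed in Genedata Screener as percent of the on-plate vehicle control.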
row,Structure (SMILES),cell viability [%]
1,Cc1ccc2nc(NC(=O)CSc3nc4c(c(=O)n3-c3ccccc3)SCC4)sc2c1,89.8
2,COC(=O)C1=C(C)NC(C)=C(C(=O)OCCN(C)Cc2ccccc2)C1c1cccc([N+](=O)[O-])c1 (stereo not given) [Nicardipine HCl],80.5
3,O=C(O)c1cccnc1Nc1cccc(C(F)(F)F)c1 [Niflumic acid],94.6
4,Cc1cc(Nc2cc(N3CCN(C)CC3)nc(/C=C/c3ccccc3)n2)n[nH]1 [ENMD-2076 L-(+)-Tartaric acid],22.9
5,CC(C)[C@H]1CC[C@H](C(=O)N[C@H](Cc2ccccc2)C(=O)O)CC1 [Nateglinide (Starlix)],98.8
6,O=C1C[C@@H](c2ccc(O)cc2)Oc2cc(O)cc(O)c21 [Naringenin],103
7,C=CC(=O)N1CCC[C@@H](n2nc(-c3ccc(Oc4ccccc4)cc3)c3c(N)ncnc32)C1,42.9
8,CC(=O)OC(CC(C)C1=C2CC(O)C3C4(C)CCC(=O)C(C)(C)C4CCC3(C)C2(C)CC1)C1OC1(C)C (stereo not given) [Alisol B Acetate],87.8
9,CC(=O)Nc1cccc2c1c(Sc1ccc(Cl)cc1)c(C)n2CC(=O)O,100
10,Cc1cc(NS(=O)(=O)c2ccc(N)cc2)no1 [Sulfamethoxazole sodium],100
11,C[C@@H]1O[C@@H](O[C@H]2[C@H](Oc3cc(O)c4c(c3)O[C@H](c3ccc(O)cc3)CC4=O)O[C@H](CO)[C@@H](O)[C@@H]2O)[C@H](O)[C@H](O)[C@H]1O [Naringin (Naringoside)],111
12,C[C@]12CC[C@H](O)CC1=CC[C@@H]1[C@@H]2CC[C@]2(C)C(n3cnc4ccccc43)=CC[C@@H]12 [Galeterone (TOK-001)],95.7
13,COc1cc(C(=O)N(CCCc2ccccc2)Cc2ccc(CC(=O)O)cc2)cc(OC)c1C,99.5
14,Oc1ccc(OC2CCCCO2)cc1 (stereo not given) [Deoxyarbutin],105
15,NS(=O)(=O)c1ccccc1 [Benzenesulfonamide],109
16,COc1ccc([C@@H]2CC(=O)c3c(O)cc(O[C@@H]4O[C@H](CO)[C@@H](O)[C@H](O)[C@H]4O[C@@H]4O[C@@H](C)[C@H](O)[C@@H](O)[C@H]4O)cc3O2)cc1 [Poncirin],99.2
17,CC(=O)Oc1cc(C(F)(F)F)ccc1C(=O)O [Triflusal],99.7
18,OC1OC[C@@H](O)[C@@H](O)[C@@H]1O (stereo partly drawn) [D(-)-Arabinose],118
19,CC[C@@H]([C@H](C)O)n1ncn(-c2ccc(N3CCN(c4ccc(OC[C@@H]5CO[C@@](Cn6cncn6)(c6ccc(F)cc6F)C5)cc4)CC3)cc2)c1=O [Posaconazole],87
20,Nc1nc(-c2nn(Cc3ccccc3F)c3ncccc23)ncc1C1CC1,95.3

row,Structure (SMILES),cell viability [%]
1,COc1cc2c(cc1OC)[C@@H](Cc1ccc(O)c(Oc3cc4c(cc3OC)CCN(C)[C@@H]4Cc3ccc(O)cc3)c1)N(C)CC2 [Liensinine],78.5
2,NC(=O)c1cnccn1 [Pyrazinamide (Pyrazinoic acid amide)],110
3,CC(C)(C)NS(=O)(=O)c1cncc(-c2cc(F)c3nc(N)nn3c2)c1,101
4,CC(=O)O[C@@H]1C[C@@]23C[C@@]24CC[C@H](O[C@@H]2OC[C@@H](O)[C@H](O)[C@H]2O)C(C)(C)[C@@H]4CC=C3[C@]2(C)C[C@@H]3OC4(C[C@@H](C)[C@@H]3[C@@]12C)OC(O)C1(C)OC41 (stereo not given in full) [Cimicifugoside],105
5,O=C(O)c1ccc(CN2CCC(CN[C@@H]3C[C@H]3c3ccccc3)CC2)cc1,95.4
6,CN1C(N)=N[C@](C)(c2cc(NC(=O)c3ccc(F)cn3)ccc2F)CS1(=O)=O [Verubecestat (MK-8931)],98.3
7,O=C[C@H](O)[C@@H](O)[C@H](O)CO [Xylose],96
8,COc1ccc(CCNCC(O)COc2cccc(C)c2)cc1OC (stereo not given) [Bevantolol hydrochloride],88.2
9,C/C=C1\[C@H]2C=C(C)C[C@]1(N)c1ccc(=O)[nH]c1C2 [(-)-Huperzine A (HupA)],108
10,COC(=O)CCC(C)C1CCC2C3C(O)CC4CC(O)CCC4(C)C3CC(O)C12C (stereo not given) [Methyl Cholate],101
11,Cc1cccc(C)c1NC(=O)c1cc(S(N)(=O)=O)c(Cl)cc1O [Xipamide],104
12,Cn1nnc2c(C(N)=O)ncn2c1=O [Temozolomide],101
13,COc1ccc(Oc2cc(NCCC(F)(F)F)c3ncc(-c4ccc(C(=O)NC5CC5)c(C)c4)n3n2)c(F)c1F,108
14,NC(=O)Cc1c[nH]c2ccccc12 [Indole-3-acetamide],107
15,COc1ccc(CC(=O)O)cc1OC [Homoveratrumic acid],85.9
16,COc1ccc2c(c1O)-c1c(O)c(OC)cc3c1[C@H](C2)[N+](C)(C)CC3 [Magnoflorinechloride],98.2
17,CC(c1cc2ccccc2s1)N(O)C(N)=O (stereo not given) [Zileuton],99.1
18,Cc1c(C(=O)N2CCOc3ccc(-c4ccc(N)nc4)cc3C2)ccc(S(C)(=O)=O)c1F,84.4
19,CC(C)(Oc1ccc(Cl)cc1)C(=O)OCCOC(=O)c1cccnc1 [Etofibrate],95.4
20,COc1cc(-c2oc3cc(O)cc(O)c3c(=O)c2OC2OC(COC3OC(C)C(O)C(O)C3O)C(O)C(O)C2OC2OC(C)C(O)C(O)C2O)ccc1O (stereo not given) [Typhaneoside],98.7

# From the supplement of paper PMC10981050
